Screening data (PubChem BioAssay)
Only some compounds are listed: those with a hit (about 11% of all), similar ones and a draw of the others.
GoLoco inh red = qHTS Assay for Inhibitors of RGS12 GoLoco Motif Activity (Red Fluorophore); Guanine nucleotide-binding protein G(i) subunit alpha-1 (Homo sapiens), P63096; Gai1:RGS12 GoLoco peptide FP, rhodamine, 10 min; Potency, µM (titrated, usually from 61.6 µM), for the others: at the highest dose activity, negative = inhibition, most hits filed as inhibitors; actives 0.44% (n = 230,000); AID 880, 2007; active means well fitted inhibition curve with a large enough effect, not every such curve was filed as active; inactive means no such curve, though single readings can be large or run the other way; further: potency means the concentration at half of the fitted maximal effect; on the % scale 0 is the no-effect control and ±100 the full control effect; nearly all actives have a fitted effect of over 30% in size
HPGD inh = qHTS Assay for Inhibitors of HPGD (15-Hydroxyprostaglandin Dehydrogenase). actives 4.3% (n = 150,000). Potency, µM, without a hit: top-dose activity change, negative = inhibition, usual class: inhibitors. purified HPGD, NADH fluorescence kinetic, PGE2 substrate. AID 894, 2007; further: potency means the concentration at half of the fitted maximal effect; on the % scale 0 is the no-effect control and ±100 the full control effect
Target sequence (P15428 whole entry, looked up): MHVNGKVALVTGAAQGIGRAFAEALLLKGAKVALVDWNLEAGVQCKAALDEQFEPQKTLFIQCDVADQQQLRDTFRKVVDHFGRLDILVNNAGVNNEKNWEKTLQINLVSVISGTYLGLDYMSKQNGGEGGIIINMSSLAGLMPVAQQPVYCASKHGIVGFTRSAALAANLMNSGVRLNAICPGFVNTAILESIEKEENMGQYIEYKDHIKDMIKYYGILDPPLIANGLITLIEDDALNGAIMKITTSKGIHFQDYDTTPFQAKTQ
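NADH formation kinetics: reaction with 30 uM PGE2 and 1 mM NAD+ (final), 20 nM enzyme, Tris-HCl pH 8 with Tween 20, after 15 min compound preincubation at room temperature. Fluorescence change, last versus first of five reads.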
HTT cytoprotect = qHTS Multiplex Assay to Identify Dual Action Probes in a Cell Model of Huntington: Cytoprotection (ATP); actives 0.14% (n = 230,000); Potency, µM (highest dose often 56.4 µM), for the others: cytoprotection (ATP increase), hits mostly activators; PC12 HTT-Q103 induced, cytoprotection, ATP luminescence, 40 h; active means well fitted curve in the direction sought with a large enough effect; inconclusive means small, poorly fitted or top-dose-only effect, or another doubt; inactive means no such curve, though single readings can be large; an effect the other way counts as inactive or inconclusive; further: potency means the concentration at half of the fitted maximal effect; % of control where 0% means no effect; nearly all actives have a fitted effect of over 45% in size
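Rat PC12, Q103 Htt exon1-GFP fusion, ecdysone promoter; tebufenozide inducer 100 nM final; compound titration; qHTS, 1500 cells/well; ATPlite luminescent read.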
HTT aggregate = qHTS Multiplex Assay to Identify Dual Action Probes in a Cell Model of Huntington: Aggregate Formation (GFP); PC12 HttQ103-GFP aggregates, Acumen cytometry, 40 h; Potency, µM (series often up to 46.1 µM), for the others: top-dose activity change, negative = inhibition, actives largely listed as inhibitors; actives 1.1% (n = 220,000); AID 1688, 2009; active means well fitted curve in the direction sought with a large enough effect; inconclusive means small, poorly fitted or top-dose-only effect, or another doubt; inactive means no such curve, though single readings can be large; an effect the other way counts as inactive or inconclusive; further: potency means the concentration at half of the fitted maximal effect; on the % scale 0 is the no-effect control and ±100 the full control effect; nearly all actives have a fitted effect of over 60% in size
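Aggregates are detected as GFP objects 1–25 µm with signal 6 STDEV over background in lysates of induced PC12 cells. These carry Huntingtin exon 1 with 103 glutamines fused to GFP under an ecdysone promoter; compounds titrated.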
ALDH1A1 block = qHTS Assay for Inhibitors of Aldehyde Dehydrogenase 1 (ALDH1A1). actives 7.3% (n = 220,000). Aldehyde dehydrogenase 1A1 (Homo sapiens), P00352. Potency, µM (doses to about 75.3 µM), inactives show at the top dose activity, negative = inhibition, usual class: inhibitors. Purified ALDH1A1, NADH fluorescence, propionaldehyde substrate. AID 1030, 2008;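 further: potency means the concentration at half of the fitted maximal effect; plate controls were no enzyme wells and a reference inhibitor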
Target sequence (P00352 whole entry, looked up): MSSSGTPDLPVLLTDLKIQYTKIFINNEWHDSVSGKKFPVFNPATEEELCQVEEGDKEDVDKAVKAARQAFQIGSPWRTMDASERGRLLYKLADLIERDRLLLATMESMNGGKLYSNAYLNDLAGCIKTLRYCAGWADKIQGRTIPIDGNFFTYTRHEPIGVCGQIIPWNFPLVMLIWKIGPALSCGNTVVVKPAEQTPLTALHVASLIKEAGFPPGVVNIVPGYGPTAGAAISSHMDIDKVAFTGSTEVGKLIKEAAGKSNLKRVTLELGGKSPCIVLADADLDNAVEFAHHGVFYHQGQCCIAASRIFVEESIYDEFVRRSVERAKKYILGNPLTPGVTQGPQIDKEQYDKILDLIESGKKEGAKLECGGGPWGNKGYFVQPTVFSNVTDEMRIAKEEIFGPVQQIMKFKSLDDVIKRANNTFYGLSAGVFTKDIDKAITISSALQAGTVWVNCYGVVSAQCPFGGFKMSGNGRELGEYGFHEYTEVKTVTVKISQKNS
PNC assembly inh = High Content Assay for Compounds that inhibit the Assembly of the Perinucleolar Compartment; PC3M PTB-GFP, PNC prevalence imaging, 16 h; stronger effect = lower value; activity change (PNC), negative = inhibition, % at 10 µM; actives 3.1% (n = 140,000); AID 2417, 2010;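 active means readout at or below -70, meaning at least 70% loss of cells showing the perinucleolar compartment, a nuclear body marking cancer cells; inconclusive means readout between -30 and a set limit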;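 further: plate controls were DMSO wells for no effect and camptothecin positive control wells for full effect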
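Read-out is percentage of cells bearing a perinucleolar compartment, from automated 20x imaging of fixed, Hoechst-stained PC3M PTB-GFP cells. Cells were seeded 4 h, then exposed 16 h to compound (23 nl of library stock) in duplicate plates.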
Starred values were filed as active, the others as inactive; ? = inconclusive; nt = no result given; [ ] = remark or other dose. Unless noted, the call rests on the fitted dose curve; in most records, active means well fitted inhibition curve with a large enough effect (not every such curve was filed as active); inconclusive means small, poorly fitted or top-dose-only effect, or another doubt; inactive means no such curve, though single readings can be large or run the other way.

SMILES | GoLoco inh red | HPGD inh | HTT cytoprotect | HTT aggregate | ALDH1A1 block | PNC assembly inh
O=C(c1nn2c(C(F)(F)F)cc(-c3ccco3)nc2c1Br)N1CCCc2ccccc21 | 29% | -26% | -10%[10 µM] | ? | 7.9µM* | ?
COc1cc(OC)cc(C(=O)Nc2cccnc2)c1 | 5% | nt | -18% | 23% | -2% | nt
CCCCCCCCCn1c2c(c(=N)c3c1CCC3)CCCC2 | 17% | nt | -76%[10 µM] | -33%[9.22 µM] | ? | nt
O=C(O)c1ccccc1NCc1ccco1 | 4% | nt | 16%[10 µM] | -11%[9.22 µM] | ? | nt
CCCCCCCCCCC(=O)Nc1cccnc1 | 6% | nt | 0%[10 µM] | 7%[9.22 µM] | 8% | nt
CC(C)NC(=S)N/N=C1\CCCCC1C1CCCCC1 (stereo not drawn) | 11% | ? | 11% | 11% | 6.3µM* | 32
COc1ccc(C(=O)N/N=C2/SCC(=O)N2Cc2ccc3c(c2)OCO3)cc1OC | -5% | -12% | 4% | 8% | 20µM* | 43
CC(=O)Nc1sc2c(c1C#N)CCCC2 | 7% | -9% | -8% | 9% | -3% | 5
COc1ccccc1NC(=O)c1oc2ccc(C)cc2c1C | 4% | ? | -25% | -18% | -8% | -80*
CCCCOc1ccc(C(=O)CCN2CCOCC2)cc1 | 1% | nt | -6% | 18% | 0.28µM* | nt
CCCCn1c(C(C)NC(=O)CC)nc2ccccc21 (stereo not drawn) | -2% | -6% | -5% | -5% | -4% | ?
COc1ccc(-n2c(Cc3cccn3C)nnc2SCC(=O)N2CCCc3ccccc32)cc1 | -3% | -9% | ? | 7% | ? | 14
CCCOc1ccc(N2C(=O)CC(NCc3ccc(S(N)(=O)=O)cc3)C2=O)cc1 (stereo not drawn) | 4% | nt | 9%[10 µM] | 4%[9.22 µM] | ? | nt
c1csc(-c2nn3c(-c4ccncc4)nnc3s2)c1 | -5% | -8% | 0%[0.074 µM] | 1% | 13% | ?
COc1ccc(-c2nc(-n3c(C)c(C(C)=O)c(C(C)=O)c3C)sc2C)cc1 | 4% | -17% | -18% | 0% | ? | 22
Nc1ccc2cc3ccc(N)cc3nc2c1 | 6% | nt | -17% | 13µM* | nt | nt
N=C1CCC[C@@H]1C(=S)SCCC(N)=O | 4%[14.2 µM] | -10% | -17%[10 µM] | nt | 11%[13.5 µM] | nt
Cc1cc(O)ccc1NC(=O)CCN1C(=O)c2ccc([N+](=O)[O-])cc2C1=O | -27% | -14% | nt | 8% | 11µM* | -98*
CC(=O)NCCc1ccc(O)c(O)c1 | -9% | ? | -5%[1.9 µM] | nt | 28µM* | nt
CCn1c(CNC(=O)Cc2ccc(OC)cc2)nnc1SCC(=O)c1ccccc1 | -2% | nt | 8%[10 µM] | ? | 2.8µM* | nt
COc1ccc(C(C)=O)cc1COC(=O)CNC(=O)c1ccc(F)cc1 | -12% | ? | 11%[10 µM] | 10% | ? | -20
O=C(CCC1CCCCC1)Nc1ccccc1-c1ccccc1 | 4% | -16% | -24% | 6% | ? | ?
Cc1cc(C)n(C(=O)CCNC(=O)c2ccccc2Br)n1 | 2% | 7.9µM* | 4% | 5% | -1% | 16
CC(=O)c1ccc(NC(=S)NCCc2ccc(S(N)(=O)=O)cc2)cc1 | 7% | nt | -13% | 6% | ? | nt
Cc1cc(=S)nc(-c2ccccn2)[nH]1 | -4% | nt | -2%[10 µM] | 29%[9.22 µM] | nt | nt
SMILES | GoLoco inh red | HPGD inh | HTT cytoprotect | HTT aggregate | ALDH1A1 block | PNC assembly inh
COc1cccc(C(=O)NC2CCN(C(=O)N3c4ccccc4Sc4ccccc43)CC2)c1 | 2% | -17% | -28%[10 µM] | ? | 7% | -14
OCCC1CN(Cc2ccc(-n3cccn3)cc2)CCN1Cc1ccccc1 (stereo not drawn) | 9% | nt | 8%[10 µM] | -2%[9.22 µM] | 10% | nt
C/C(=N/NC(=O)CNc1ccc(C)cc1)c1ccc(Br)s1 | 12% | -19% | 0%[10 µM] | ? | 14µM* | -23
COc1ccc(OC2C=CC(c3ccccc3)OC2CO)c(C(C)(C)C)c1 (stereo not drawn) | nt | nt | -6%[10 µM] | nt | 14%[13.5 µM] | nt
CC1(C)Cc2c(sc3[nH]c(=S)[nH]c(=O)c23)CO1 | 13% | nt | 8%[10 µM] | -16%[9.22 µM] | 7.9µM* | nt
O=C(O)c1ccccc1SC1CC(=O)N(c2ccccc2)C1=O (stereo not drawn) | -11% | -4% | -15%[10 µM] | 16% | 2.5µM* | 64
CC(NC(=O)/C=C/c1ccccc1)c1ccccc1 (stereo not drawn) | 3% | nt | -13%[10 µM] | -11%[9.22 µM] | -4% | nt
COc1ccc(O)c(N)c1 | 0% | nt | -20% | -19% | 25µM* | nt
Cc1ccc(OCCCCN2CCCC(C)C2)c([N+](=O)[O-])c1 (stereo not drawn) | -5% | nt | -49% | 3% | 32µM* | nt
CCOC(=O)c1cc(NC(=O)c2ccccc2)c(=O)oc1C(F)(F)F | 11% | nt | 16%[10 µM] | 2% | -3% | nt
Cc1ccc(C)c(Sc2ccc(NC(=O)CCl)cc2)c1 | 5% | -11% | 2%[10 µM] | -3% | 0.89µM* | -12
CCOC(=O)c1c(NC(=O)CC)sc(C(=O)N2CCCCC2)c1C | 1% | 28µM* | -36% | -12% | ? | 61
Cc1sc2ncnc(SC(C)C(=O)N3c4ccccc4Sc4ccccc43)c2c1C (stereo not drawn) | 4% | -16% | -7%[10 µM] | -4% | -1% | ?
Cc1ccc2c(n1)sc1c(-c3ccccc3)c(C#N)c(N)nc12 | nt | nt | -61% | 13µM* | -8% | 9
O=C(C1CCN(C2CC(=O)N(c3cccc(Cl)c3)C2=O)CC1)N1CCCC1 (stereo not drawn) | -19% | -20% | -8% | 1% | 3.2µM* | -18
